This is an account of results in PubChem BioAssay AID1259422 (The Scripps Research Institute Molecular Screening Center, 2018).

SMILES strings stand for the structures. In all, about 640,000 compounds went through this assay and about 9,300 (1.5%) were called active. Many of the other results were omitted from the sample, so actives are more common in it than they were. Values without a mark were called inactive. Cut-off read from the data, not from the text of the source: active = inhibition above about 32%; inactive = the rest.

The nature of this assay: TEAD-YAP interaction inhibition, primary screen, TEAD-YAP interaction inhibitor project, luminescence, HEK-TIYL cells (AID 1259422).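 Note: 0% = median of test compound wells and 100% = reference inhibitor wells.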 The following applies: TEAD-Gal4/YAP UAS-luciferase luminescence, at 9.12 µM, hits give high values.
As to `c1ccc(-n2cnc3c(NCCN4CCOCC4)nc(Nc4ccc(-n5ccnc5)cc4)nc32)cc1`, the inhibition is 61.3% (active).
Regarding `O=C(NC1CCCC1)c1ccc(N2CCC(NCCc3ccco3)CC2)cc1`, the inhibition is -1.18%.
Consider `COc1ccc(C(=O)N2CCC[C@@H]2[C@@H](O)c2cccs2)cc1Cn1cccn1`, for which the inhibition was -11.1%.
On to `COCCCNc1ncnc2ccc(I)cc12`, for which the inhibition is 29.9%.
The result for `Cc1ccccc1-n1c(-c2ccc(Br)cc2)n[nH]c1=S` reads -9.56%; that for `CCC(=O)Nc1ccc(NC(=O)COc2ccc(Br)cc2)cc1C`, 0.24%.
The figure for `COc1ccc(CC(=O)c2ccc(OC)cc2)cc1` is -37.9%; for `O=C1CCCC2=C1C(c1c(F)cccc1Cl)Nc1ccc(C(=O)c3ccccc3)cc1N2` (centres undefined) it is -16.1%; for `O=C(c1c[nH]c(=O)n(-c2ccc(F)c(Cl)c2)c1=O)N1CCCc2ccccc21` it is 38.2% (active).
As to `CC1CC1c1ccc(/C=C(\C#N)C(=O)Nc2cccc([N+](=O)[O-])c2)o1` (centres undefined), the inhibition was -64.5%.
The figure for `Cc1ccc(Nc2nc(-c3cccs3)cs2)cc1` is 64.2% (active); for `Cc1c(CN2CCCC(CNC(=O)c3ccc4c(c3)OCO4)C2)[nH]c2ccccc12` (centres undefined) it is 13.5%; for `COc1ccc(Cc2nc3sc4c(c3c(=O)n2N)CCCC4)cc1OC` it is 29.2%.
The figure for `O=C1Nc2cc(C(=O)N3CCN(c4ccccn4)CC3)ccc2Nc2ccccc21` is 11.1%; for `O=C(CCc1nnc(-c2ccccc2)o1)NCCc1ccccc1Cl` it is -37.1%.
As to `Cc1cccc(NC(=O)CC2SC(=Nc3ccccc3)NC2=O)c1` (centres undefined), the inhibition is 3.61%.
The result for `COc1ccc(-c2nc(C)cc(Nc3cc(OC)c(OC)c(OC)c3)n2)cc1` reads 46.8% (active).
The result for `c1ccc(OCCNc2cc(-c3ccccc3)ncn2)cc1` reads -25.8%; that for `Cc1cc2nc3[nH]c4ccccc4c3nc2cc1C`, -33%.
The figure for `CCOC(=O)c1ccc(NC(=O)C2CC(=O)N(CCc3ccccc3)C(=Nc3ccccc3)S2)cc1` (centres undefined) is 5.21%; for `CCOC(=O)N1CCC(NC(=O)C2CC23CCN(CC2CC=CCC2)CC3)CC1` (centres undefined) it is 11.9%.
In the case of `O=C(NC(=O)c1cccc(F)c1)OC1CCS(=O)(=O)C1` (centres undefined), the inhibition was -5.15%.
As for `Cc1ccc(C(C)C)c(OC(=O)c2cc(-c3ccc(Cl)cc3)nc3ccc(C)cc23)c1`, the inhibition was -8.87%.
Take `Cn1c(Nc2nc(NCCN3CCOCC3)c3ncn(-c4ccccc4)c3n2)nc2ccccc21`: the inhibition is 25.9%.
On to `CCOC(=O)c1ccc(S(=O)(=O)NNC(=O)CCN2C(C)CCCC2C)cc1` (centres undefined), for which the inhibition was 4.62%.
For `CC(=O)c1ccc(OCC(=O)Nc2c(F)c(F)cc(F)c2F)cc1`, the inhibition is -0.14%.
As to `CCOc1ccc(Nc2nc(Nc3ccc(C(C)=O)cc3)nc(C)c2[N+](=O)[O-])cc1`, the inhibition was 6.26%.
The result for `Cn1c(SCC(=O)c2ccc([N+](=O)[O-])cc2)nnc1C(F)(F)F` reads 4.67%; that for `CCS(=O)(=O)c1ncc(Cl)c(C(=O)Nc2ccc(OC(F)F)cc2)n1`, -5.89%.
The figure for `CC(=O)Nc1ccc2nc(SCC(=O)Nc3ccccc3F)sc2c1` is -58.7%.
Turning to `C=CCn1c(=O)c(C(=O)Nc2cccc(Cl)c2)c(O)c2ccccc21`, the inhibition was 3.7%.
As for `CC(=O)Nc1ccc(Nc2nc(-c3ccccc3)nc3c2ncn3C(C)C)cc1`, the inhibition is 18%.
`C=C(C)CONC(=O)c1cnc2scc(C(C)(C)C)n2c1=O`: the inhibition was -7.08%.
The result for `CCOCCOC(=O)COc1ccc2c(C)cc(=O)oc2c1` reads 3.62%.
The figure for `O=C(Nc1sc2c(c1C(=O)O)CCCC2)c1cc2ccccc2o1` is 50.1% (active); for `c1cncc(-n2cnc(-c3ccnc(Nc4ccc(N5CCOCC5)cc4)c3)n2)c1` it is -10.2%.
For the molecule `CNC(=O)c1ccccc1Nc1cc(NC(=O)Cc2ccc(F)c(F)c2)ncc1C(F)(F)F`, the inhibition is 65.4% (active).
As to `CCOc1ccc2nc(NC(=O)C3CC3)sc2c1`, the inhibition is -49.8%.
As for `NC(=O)N/N=C/c1cn(-c2ccccc2)nc1-c1cc2ccccc2oc1=O`, the inhibition was 40.6% (active).
`CCOc1ccc(NC(=O)c2ccc(Br)c(S(=O)(=O)N3CCCC3)c2)cc1`: the inhibition is 35.5% (active).
In the case of `Cc1ccc(OCc2nc3ccccc3n2CC(=O)Nc2cc(C)on2)cc1`, the inhibition is -69.6%.
The figure for `COc1ccc(NC(=O)/C=C\c2cccc3ccccc23)c(OC)c1` is 2.51%.
The figure for `COc1ccc(-c2cnnc(N(C)CCC3CCOCC3)n2)cc1` is -22.1%; for `CN(C)CCCn1c(-c2ccc(Cl)cc2)csc1=Nc1ccccc1` it is 5.26%.
The result for `CCCCN(C)Cc1c(O)c(Cl)cc2c(C)cc(=O)oc12` reads 6.72%; that for `CN(C(=S)Nc1ccc(Cl)cc1)c1c(N)n(Cc2ccccc2)c(=O)[nH]c1=O`, -0.81%.
With `Cc1cccc(C2c3[nH]c4ccccc4c3CCN2C(=O)Cn2nc(C)nc2C)n1` (centres undefined), the inhibition is -0.52%.
The figure for `Nc1nc(SCC(=O)Nc2ccc(F)c(Cl)c2)n[nH]1` is 4.23%; for `CC(C)n1cnc2c(NC3CCN(Cc4ccccc4)CC3)nc(NC3CCN(Cc4ccccc4)CC3)nc21` it is 23.1%.
In the case of `NC(=O)c1c(NC(=O)c2cc(=O)c3ccccc3o2)sc2c1CCCCC2`, the inhibition was 32.9% (active).
For the molecule `CNC(=O)c1ccccc1Nc1cc(NC(=O)C(F)(F)c2ccccc2)ncc1C(F)(F)F`, the inhibition was 41.9% (active).
Take `CCOC(=O)c1c(NC(=O)c2ccccc2)sc(C(=O)Nc2ccccc2OC)c1C`: the inhibition is 0.4%.
The figure for `CC(=O)Nc1ccc(Nc2nc(Cl)nc3c2ncn3-c2ccsc2)cc1` is 33.8% (active); for `Cc1c(C(=O)N/N=C/c2cccc([N+](=O)[O-])c2)nnn1-c1nonc1N` it is -6.33%; for `CCOC(=O)C1CCN(S(=O)(=O)c2cc(Br)ccc2OCC)CC1` it is 0.17%.
The figure for `O=[N+]([O-])c1ccccc1S(=O)(=O)Nc1cccc2cccnc12` is 32.8% (active); for `O=C(NCc1ccccn1)c1cc(=O)c2ccccc2o1` it is 0.58%.
As to `COC(=O)CNc1nc(Cl)nc(Nc2ccc(I)cc2C)n1`, the inhibition was -1.03%.
The result for `CCOc1cccc(-c2cc(C(=O)N/N=C/c3ccccc3O)[nH]n2)c1` reads -2.87%.
